The results in this text go back to PubChem BioAssay (NCI).

About 83,000 compounds went through this panel and 20% of them were active in at least one assay; those are over-represented in the sample as a whole.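 A percent growth of 40 corresponds to 60% growth inhibition; 0 means no net growth; -100 means all cells died. Active threshold: below 10.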 Unmarked numbers belong to inactive results. Activity calls are given as the source filed them.

In this experiment the test system is LOX IMVI melanoma. The experiment is described as follows: NCI-60 one-dose screen, 48 h (100 = growth as untreated, 0 = no growth, -100 = all killed). Particulars: 10 µM unless noted. As to the method:
Growth inhibition of the LOX IMVI human tumor cell line is measured as a screen for anti-cancer activity. Cells are grown in 96 well plates and exposed to the test compound for 48 hours. Compounds are tested at a single concentration, which is 10^-5 M for most compounds. The reported endpoint is percent growth (GI% or GIPRCNT), where numbers from 0 - 100% represent growth inhibition, and numbers from -100% - 0 represent cell death. For example, a value of 40 represents 60% growth inhibition. A value of 0 means no net growth occurred over the course of the experiment. A value of -40 indicates 40% of cells at the beginning of the experiment died by the end of the experiment. A value of -100 means all cells are dead at the end of the experiment.
NCI-60 Human Tumor Cell Lines Screen was performed using the standard one-dose NCI protocol, which is described in more detail at https://dtp.cancer.gov/discovery_development/nci-60/default.htm.
Compounds with GIPRCNT values below 10 were considered active. Activity score was based on GIPRCNT using the following formula: […]
Score is 0 for GIPRCNT values of 100 or above, 50 for GIPRCNT values of 0, and 100 for GIPRCNT values of -100.
On to `COc1ccc(C/C(C)=C(\c2ccc(OCCN3CCCCCC3)cc2)c2ccc(OC(=O)C3CCCCC3)cc2)cc1`, for which the growth is 66.8%.

`CCCCCC(=O)N(CCCC)CCCC`: the growth is 110%.

For the compound `Cn1c2ccccc2c2c3[nH]c(=O)[nH]c(=O)c3c3c4ccccc4n(C)c3c21`, the growth was 22.5%.

On to `COC1=CC(=O)C(OC)=C(OC)C1=O`, for which the growth is 84.6%.

For the compound `CCOC(=O)c1ccc2c(c1)nc(/C=C/c1ccc(Cl)cc1)n2-c1cc(C(C)(C)C)[nH]n1`, the growth is 39.9%.

Regarding `COc1cc2nc3cc([N+](=O)[O-])ccc3c(NCCCNCC(C)(C)O)c2cc1OC`, the growth is -58.4% (active).

As to `O=[N+]([O-])c1c(F)cccc1Nc1cccc(F)c1`, the growth was 102%.

Turning to `CCN(CC)CCCC(C)NCCCNc1cccc2cccnc12` (stereo not given), the growth was 85.3%.

For the compound `COc1ccc(-c2cc(-c3cccnc3)nc3sc4c(=O)n(-c5ccc(C)cc5)cnc4c23)cc1OC`, the growth was 97.9%.

Take `Cc1ccc(N)cc1F`: the growth was 87.8%.

Take `COc1ccc2[nH]c(=O)c(/C=C/C(=O)c3ccc(Nc4nccc(-c5ccc6ccccc6c5)n4)cc3)cc2c1`: the growth was 100%.

Turning to `NC(CC(=O)O)C(=O)OCc1ccccc1` (stereo not given), the growth is 107%.

With `CCN(CC)c1ccc(/C=C/C2=[N+](C)c3ccccc3C2(C)C)cc1`, the growth is 13.3%.

On to `CCCCCCCCCCCCN1CCCC(C)C1` (stereo not given), for which the growth was 56.4%.

With `COc1nc2c(cc1S(=O)(=O)c1ccccc1)CCc1c-2cnn1Cc1ccccc1`, the growth is 65.9%.

As for `O=C(/C=C\c1ccc2ccccc2n1)c1cc(Cl)ccc1O`, the growth is 40.8%.

For `COc1ccc(-c2nc(Nc3cc(C)[nH]n3)c3ccccc3n2)cc1`, the growth was 13.7%.

On to `COc1cc(-c2c3c(nc4c2c(C)nn4-c2ccccc2)-c2ccccc2C(=O)C3=O)cc(OC)c1OC`, for which the growth is 35.7%.

Turning to `O=C1c2cccnc2C(=O)c2c1c(C(=O)OCCN1CCOCC1)c1ccccn21`, the growth is -46% (active).

As for `COc1ccc(CN(c2ccc(C)cc2)C2OC(=O)c3ccccc32)cc1OC` (stereo not given), the growth was 93.2%.

Turning to `N=c1c2ccccc2nc2n1CCCCC2`, the growth is 106%.

For the compound `COc1cc(NCCCCN=C(N)NC(N)=NC(C)C)c2ncccc2c1`, the growth is 46.6%.

Turning to `CCOC(=O)c1cnc2ccc(Br)cc2c1Nc1cccc(S(=O)(=O)NC)c1`, the growth is 93.6%.

Take `O=C(CO[N+](=O)[O-])Nc1ccc(C(=O)/C=C/c2ccc(Cl)cc2)cc1`: the growth is -60.9% (active).

As for `CN(C)CCCC(=O)Nc1ccc(Cn2nnc3c2C(=O)c2nnn(Cc4ccc(NC(=O)CCCN(C)C)cc4)c2C3=O)cc1`, the growth is 6.92% (active).

Regarding `COC1/C=C\OC2(C)Oc3c(C)c(O)c4c(O)c(c(CN(C)CCO)c(O)c4c3C2=O)NC(=O)/C(C)=C\C=C/C(C)C(O)C(C)C(O)C(C)C(OC(C)=O)C1C` (stereo not given), the growth is 94.9%.

`CN[C@@]12CC3(C=CC(=O)C=C3)O[C@]1(Cc1ccc(OC)cc1)N(C)C(=O)N2`: the growth was 10.3%.

In the case of `COc1ccc2nc(NC(=O)c3cccnc3Nc3cc(OC)c(OC)c(OC)c3)sc2c1`, the growth was 37.1%.

Regarding `C=CC[N+]1(CCO)CCN=C1CCCCCCCCCCCCC` (stereo not given), the growth was -87.9% (active).

In the case of `CNC(=S)N/N=C/CSC/C=N/NC(=S)NC`, the growth was 84.6%.

On to `CN(C)c1ccc(/C=C\C2=[N+](C)c3ccccc3C2(C)C)cc1`, for which the growth was 16.1%.

Regarding `COc1cccc(/C=C2/C(=O)N(Cc3ccco3)SC2=S)c1OC`, the growth was 33.8%.

`Cc1ccccc1CCO`: the growth was 103%.

As for `O=C1/C(=C/c2ccc(Cl)c(Cl)c2)CN(C(=O)CCN2CCC(=NO)CC2)C/C1=C\c1ccc(Cl)c(Cl)c1`, the growth is -90.6% (active).

Regarding `O=C(CCCCN1CCOCC1)Nc1ccc(Cn2nnc3c2C(=O)c2nnn(Cc4ccc(NC(=O)CCCCN5CCOCC5)cc4)c2C3=O)cc1`, the growth is -23.2% (active).

Turning to `O=c1ccc2cc3ccccc3cc2[nH]1`, the growth is 102%.

For `C=C1CCC2C3(C)COC(c4ccc(SC)cc4)OC3CCC2(C)C1C/C=C1/C(=O)OCC1O` (stereo not given), the growth is 23.3%.

`Cc1ccc2c(c1)C(=O)/C(=C/c1ccc(OCC(=O)c3ccccc3)cc1)O2`: the growth was 102%.

Consider `Nc1ccc(Nc2nccc(-c3ccc4ccccc4c3)n2)cc1`, for which the growth is 38.1%.

Consider `C/C(Cc1ccc(Cl)cc1)=C(\c1ccc(OCCN2CCCCCC2)cc1)c1ccc(OC(=O)Cc2ccccc2)cc1`, for which the growth was 78.3%.
